Measurements: PubChem BioAssay AID1159580 (chemical genetic matrix, 2015)
About 2,000 (36%) of roughly 5,500 compounds were called active. Not shown: some 18% with an inconclusive outcome. Rule as the data show it: active = normalized growth mostly below about 0.91 (no sharp cut-off); inconclusive = no clear call, values can overlap the other calls; inactive = mostly above about 0.92. Some of the results follow.

Experiment: chemical genetic growth profiling, strain panel (AID 1159580);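 also: tested at 20 µM; growth read once vehicle control cultures reached saturation at 30 °C; 1 = growth at the plate median or of vehicle wells; lower values mean less growth of the strain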
Details: growth OD

Measured: normalized growth

C[N+](C)(C)CCOP(=O)([O-])OP(=O)(O)OC[C@H]1OC(n2ccc(N)nc2=O)[C@H](O)[C@@H]1O (some centres not stated)
inactive: S. cerevisiae deletion strains, locus YJR075W, strain HOC1, hits give low values 0.975 | S. cerevisiae deletion strains, locus YKL009W, strain mrt4, hits give low values 1.03 | S. cerevisiae deletion strains, locus YKL068W, hits give low values 0.991 | S. cerevisiae deletion strains, locus YKL085W, strain MDH1 (second series), hits give low values 1.02 | S. cerevisiae deletion strains, locus YKL085W, strain MDH1, hits give low values 1.02 | S. cerevisiae deletion strains, locus YKL160W, strain elf1, hits give low values 0.984 | S. cerevisiae deletion strains, locus YKL190W, strain CNB1, hits give low values 0.999 | S. cerevisiae deletion strains, locus YKR001C, strain vps1, hits give low values 1.01 | S. cerevisiae deletion strains, locus YKR026C, strain gcn3, hits give low values 0.979 | S. cerevisiae deletion strains, locus YKR091W, strain srl3, hits give low values 0.982 | S. cerevisiae deletion strains, locus YLL001W, strain dnm1, hits give low values 0.963 | S. cerevisiae deletion strains, locus YLL026W, hits give low values 0.985 | S. cerevisiae deletion strains, locus YLL041C, strain sdh2, hits give low values 0.98 | S. cerevisiae deletion strains, locus YLR027C, strain aat2, hits give low values 0.987 | S. cerevisiae deletion strains, locus YLR039C, strain RIC1, hits give low values 1.03 | S. cerevisiae deletion strains, locus YLR058C, strain SHM2, hits give low values 1 | S. cerevisiae deletion strains, locus YLR102C, strain apc9, hits give low values 1.01 | S. cerevisiae deletion strains, locus YLR113W, strain HOG1, hits give low values 0.978 | S. cerevisiae deletion strains, locus YLR221C, strain rsa3, hits give low values 1.01 | S. cerevisiae deletion strains, locus YLR258W, strain gsy2, hits give low values 0.999 | S. cerevisiae deletion strains, locus YLR262C, strain YPT6 (second series), hits give low values 0.98 | S. cerevisiae deletion strains, locus YLR262C, strain YPT6, hits give low values 0.993 | S. cerevisiae deletion strains, locus YLR268W, strain sec22, hits give low values 0.974 | S. cerevisiae deletion strains, locus YLR320W, strain mms22, hits give low values 1.01 | S. cerevisiae deletion strains, locus YLR330W, strain CHS5, hits give low values 1 | S. cerevisiae deletion strains, locus YLR342W, strain FKS1 (second series), hits give low values 1.05 | S. cerevisiae deletion strains, locus YLR342W, strain FKS1, hits give low values 0.974 | S. cerevisiae deletion strains, locus YLR357W, strain rsc2, hits give low values 0.994 | S. cerevisiae deletion strains, locus YLR370C, strain arc18, hits give low values 0.981 | S. cerevisiae deletion strains, locus YLR371W, strain rom2, hits give low values 1.01 | S. cerevisiae deletion strains, locus YLR384C, strain iki3, hits give low values 0.981 | S. cerevisiae deletion strains, locus YLR418C, strain cdc73, hits give low values 0.963 | S. cerevisiae deletion strains, locus YML016C, strain PPZ1, hits give low values 1 | S. cerevisiae deletion strains, locus YML032C, strain rad52, hits give low values 1.02 | S. cerevisiae deletion strains, locus YML120C, strain ndi1, hits give low values 0.999 | S. cerevisiae deletion strains, locus YML124C, strain tub3, hits give low values 1.01 | S. cerevisiae deletion strains, locus YMR058W, strain fet3, hits give low values 0.978 | S. cerevisiae deletion strains, locus YMR078C, strain ctf18, hits give low values 1 | S. cerevisiae deletion strains, locus YMR125W, strain sto1, hits give low values 0.994 | S. cerevisiae deletion strains, locus YMR129W, hits give low values 0.981 | S. cerevisiae deletion strains, locus YMR205C, strain PFK2, hits give low values 0.99 | S. cerevisiae deletion strains, locus YMR223W, strain ubp8, hits give low values 1.02 | S. cerevisiae deletion strains, locus YMR231W, strain pep5, hits give low values 0.989 | S. cerevisiae deletion strains, locus YMR263W, strain SAP30, hits give low values 0.983 | S. cerevisiae deletion strains, locus YMR307W, strain GAS1, hits give low values 1.04 | S. cerevisiae deletion strains, locus YNL067W, strain RPL9B, hits give low values 0.969 | S. cerevisiae deletion strains, locus YNL071W, strain lat1, hits give low values 0.991 | S. cerevisiae deletion strains, locus YNL128W, strain TEP1, hits give low values 0.943 | S. cerevisiae deletion strains, locus YNL153C, strain GIM3, hits give low values 0.985 | S. cerevisiae deletion strains, locus YNL183C, strain NPR1, hits give low values 0.964 | S. cerevisiae deletion strains, locus YNL209W, strain ssb2, hits give low values 1 | S. cerevisiae deletion strains, locus YNL233W, strain BNI4, hits give low values 0.994 | S. cerevisiae deletion strains, locus YNL248C, strain rpa49, hits give low values 1 | S. cerevisiae deletion strains, locus YNL250W, strain rad50, hits give low values 1 | S. cerevisiae deletion strains, locus YNL271C, strain bni1, hits give low values 0.995 | S. cerevisiae deletion strains, locus YNL298W, strain CLA4, hits give low values 1 | S. cerevisiae deletion strains, locus YNL307C, strain MCK1, hits give low values 1.02 | S. cerevisiae deletion strains, locus YNL322C, strain KRE1 (second series), hits give low values 0.975 | S. cerevisiae deletion strains, locus YNL322C, strain KRE1, hits give low values 0.998 | S. cerevisiae deletion strains, locus YNR049C, strain mso1, hits give low values 0.972 | S. cerevisiae deletion strains, locus YNR052C, strain pop2, hits give low values 1.02 | S. cerevisiae deletion strains, locus YOL006C, strain TOP1, hits give low values 1.04 | S. cerevisiae deletion strains, locus YOL012C, strain htz1 0.746 | S. cerevisiae deletion strains, locus YOL147C, strain pex11, hits give low values 1 | S. cerevisiae deletion strains, locus YOR001W, strain rrp6, hits give low values 0.988 | S. cerevisiae deletion strains, locus YOR061W, strain CKA2, hits give low values 1 | S. cerevisiae deletion strains, locus YOR069W, strain VPS5, hits give low values 1 | S. cerevisiae deletion strains, locus YOR070C, strain gyp1, hits give low values 0.998 | S. cerevisiae deletion strains, locus YOR080W, strain dia2, hits give low values 0.985 | S. cerevisiae deletion strains, locus YOR083W, strain WHI5, hits give low values 0.989 | S. cerevisiae deletion strains, locus YOR106W, strain vam3, hits give low values 0.982 | S. cerevisiae deletion strains, locus YOR136W, strain idh2, hits give low values 1 | S. cerevisiae deletion strains, locus YOR144C, strain elg1, hits give low values 1 | S. cerevisiae deletion strains, locus YOR184W, strain ser1, hits give low values 1.03 | S. cerevisiae deletion strains, locus YOR231W, strain MKK1, hits give low values 1 | S. cerevisiae deletion strains, locus YOR265W, strain rbl2, hits give low values 0.985 | S. cerevisiae deletion strains, locus YOR270C, strain vph1, hits give low values 0.98 | S. cerevisiae deletion strains, locus YOR290C, strain snf2, hits give low values 1.01 | S. cerevisiae deletion strains, locus YOR316C, strain cot1, hits give low values 1.01 | S. cerevisiae deletion strains, locus YPL051W, strain arl3, hits give low values 0.999 | S. cerevisiae deletion strains, locus YPL055C, strain LGE1, hits give low values 0.937 | S. cerevisiae deletion strains, locus YPL078C, strain atp4, hits give low values 0.976 | S. cerevisiae deletion strains, locus YPL106C, strain sse1, hits give low values 0.993 | S. cerevisiae deletion strains, locus YPL240C, strain hsp82, hits give low values 0.993 | S. cerevisiae deletion strains, locus YPL241C, strain CIN2, hits give low values 0.992 | S. cerevisiae deletion strains, locus YPL256C, strain CLN2, hits give low values 0.982 | S. cerevisiae deletion strains, locus YPR119W, strain clb2, hits give low values 0.993 | S. cerevisiae deletion strains, locus YPR141C, strain kar3, hits give low values 0.993 | S. cerevisiae deletion strains, locus YPR163C, strain tif3, hits give low values 1.01 | S. cerevisiae deletion strains, locus YPR167C, strain met16, hits give low values 0.992 | S. cerevisiae deletion strains, strain wtn01, hits give low values 0.987 | S. cerevisiae strains, strain wild type, hits give low values 0.972
